Screens from PubChem BioAssay.
The full list was thinned out, with hits kept by preference.
DAT uptake mod: changed human dopamine transporter uptake under cocaine IC80. B-score at 10 µM. Q01959. AID 449768. LLC-PK1 hDAT cells, [14C]-dopamine uptake with cocaine IC80; actives deviate in either direction. 110,000 tested, 1.3% active;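 active means Z score or B-score, a plate-position-corrected score, falls beyond the plate's 99.7% confidence bounds, in either direction; inactive means both scores lie inside the 99.7% bounds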;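 further: scored against the spread of the other compound wells on the same plate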
D1 mod: allosterically modulates the human D1 dopamine receptor | 58,000 tested, 5.9% active | HEK293 D1, CRE-luciferase, dopamine EC30 potentiation; actives deviate in either direction | B-score at 10 µM | AID 641;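 active means luminescence count or its row- and column-corrected plate score outside the 99.7% band of the plate's sample wells, on either side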
EphB4 antag: antagonists of human EphB4-ephrin-B2 interaction; inhibition, % at 7 µM; P54760; 97,000 tested, 0.15% active; EphB4 LBD / TNYL-RAW-Alexa532 peptide, fluorescence polarization; AID 720;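 active means inhibition above the screen-wide mean inhibition plus 3 SD, cut at about 15% in these data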;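 further: 0% = DMSO wells and 100% = excess unlabeled TNYL-RAW peptide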
Target sequence (P54760 whole entry, looked up, the tested form may be a part): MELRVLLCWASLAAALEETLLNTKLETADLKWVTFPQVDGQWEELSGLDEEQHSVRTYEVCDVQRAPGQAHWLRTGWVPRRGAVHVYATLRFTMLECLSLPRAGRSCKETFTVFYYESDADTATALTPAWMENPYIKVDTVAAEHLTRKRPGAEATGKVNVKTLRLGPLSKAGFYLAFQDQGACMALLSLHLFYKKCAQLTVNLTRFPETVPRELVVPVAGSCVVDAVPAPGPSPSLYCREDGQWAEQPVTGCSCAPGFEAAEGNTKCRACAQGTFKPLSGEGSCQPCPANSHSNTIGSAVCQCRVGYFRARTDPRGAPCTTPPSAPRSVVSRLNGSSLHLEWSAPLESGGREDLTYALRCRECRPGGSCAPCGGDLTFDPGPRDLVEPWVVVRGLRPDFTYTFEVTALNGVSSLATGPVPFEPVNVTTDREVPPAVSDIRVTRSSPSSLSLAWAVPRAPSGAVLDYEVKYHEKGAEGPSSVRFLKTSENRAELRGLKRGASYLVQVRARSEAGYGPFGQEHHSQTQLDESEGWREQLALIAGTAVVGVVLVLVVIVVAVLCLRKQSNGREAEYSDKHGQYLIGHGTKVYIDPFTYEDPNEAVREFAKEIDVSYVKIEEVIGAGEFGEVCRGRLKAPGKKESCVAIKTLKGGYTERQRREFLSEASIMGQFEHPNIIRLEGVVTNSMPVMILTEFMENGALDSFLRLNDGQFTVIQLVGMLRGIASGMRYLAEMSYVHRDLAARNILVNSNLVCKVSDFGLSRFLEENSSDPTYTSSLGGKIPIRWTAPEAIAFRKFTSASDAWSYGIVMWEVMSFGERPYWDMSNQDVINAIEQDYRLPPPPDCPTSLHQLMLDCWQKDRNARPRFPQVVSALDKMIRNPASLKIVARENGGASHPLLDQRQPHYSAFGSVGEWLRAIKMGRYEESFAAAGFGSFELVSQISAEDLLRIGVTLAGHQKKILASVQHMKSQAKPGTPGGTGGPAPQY
The depositor's hits bear a star; x = no result given.

SMILES	DAT uptake mod	D1 mod	EphB4 antag
COc1ccccc1CNC(=O)c1cnn2c(C(F)F)cc(C)nc12	0.843	x	-2.5
CCOC(=O)C1=C(C)Nc2nc(=S)[nH]n2C1c1ccc(Cl)cc1 (centres undefined)	-0.696	x	-2.1
Cc1ccc(C(=O)NNC(=O)C2CCN(c3nccc(C)n3)CC2)cc1	0.147	x	-9.5
Oc1ccc(Br)cc1/C=N/N1CCN(Cc2ccccc2)CC1	2.45*	x	-4.9
CCOC(=O)c1sc2nc(C(C)C)c3c(c2c1N)CC(C)(C)OC3	-0.958	x	2.1
COCCOC(=O)c1c(C)nc(SCC(=O)Nc2cccc3ccccc23)c(C#N)c1-c1ccco1	-8.19*	x	-4.7
NC(=S)N/N=C/c1ccccc1OCc1cccc(Cl)c1	0.46	x	2.9
Cc1ccccc1NC(=O)CSc1nnc(-c2ccccc2)n1-c1ccccc1	1.1	x	1.1
COc1ccc(C(c2nnnn2C2CCCCC2)N2CCN(c3ccc(OC)cc3)CC2)cc1 (centres undefined)	0.804	-0.387	-1.3
CCOC(=O)C1CCCN(CC(=O)Nc2c(C(=O)OC)[nH]c3ccc(C)cc23)C1 (centres undefined)	1.94	0.237	1.8
CCS(=O)(=O)c1ccc2c(c1)N(S(C)(=O)=O)CC(C(=O)NC1CC1)O2 (centres undefined)	-1.13	x	3.5
O=C(Cn1cc2c(n1)CCCCC2)Nc1ccc(F)cc1F	0.0649	0.0791	x
CCCC(=O)Nc1nc2c(OC)ccc(OC)c2s1	0.16	-0.0482	-1.6
CSc1ccc(Cl)c(C(=O)Nc2ccc(OCC(N)=O)cc2)c1	-0.0156	x	-1.7
Cc1ccc(S(=O)(=O)NCCN(CCNS(=O)(=O)c2ccc(C)cc2)S(C)(=O)=O)cc1	0.532	-5.28*	2.7
CCCN(CCC)CCNc1c(N2CCN(C(=O)OCC)CC2)c(=O)c1=O	0.51	x	1.0
CCOc1ccccc1NC(=S)/C(=C(\[O-])c1ccc2c(c1)OCCO2)[n+]1ccc(CC)cc1	-0.127	x	5.6
CCN(CC)CCn1c(-c2ccccc2)nc(=S)c2c1CC(C)(C)OC2	0.129	x	3.7
COc1cc(NC(=S)NN2CCN(C)CC2)cc(OC)c1	0.4	x	1.4
CC[C@@H]1[C@H]2CCCC(=O)N3CC[C@@H](C[C@H]1O)[C@@H]23	0.113	x	x
Cc1nc(NCCc2ccccc2)c2oc3ccccc3c2n1	1.1	x	3.3
O=C(N/N=C/c1ccc(O)c(O)c1)c1ccc(CSc2cccc3cccnc23)cc1	-1.31	x	-2.7
COc1ccc(-n2c(Cc3cccn3C)nnc2SCC(=O)Nc2ccc(C)cc2)cc1	2.35*	0.0928	x
Nc1nonc1C(=O)NCCNCc1cc(Br)ccc1OCc1ccccc1F	0.0982	-3.3*	-0.4
Cn1cc(Cl)c(C(=O)OCC(=O)Nc2ccccc2)n1	-0.383	x	15.5*
SMILES	DAT uptake mod	D1 mod	EphB4 antag
CCOc1ccccc1OCCCCCc1c(C)n[nH]c1C	0.607	-2.42*	-4.7
COC(=O)c1c(NC(=O)Cc2cccs2)sc2c1CCCC2	-0.0128	2.74*	2.9
CCOc1ccccc1NC(=O)c1cc(Cl)ccc1NC(=O)c1ccco1	-0.175	-0.364	2.3
Fc1ccccc1N1CC(c2ccccc2)C(c2cccs2)=N1 (centres undefined)	0.533	x	-0.7
CCN=c1scc(-c2ccc3c(c2)NC(=O)CO3)n1N=C1CCCC1	5.55*	-1.4	-11.6
COCCn1c(CN2CCN(c3cccc(Cl)c3)CC2)nc2c1c(=O)n(C)c(=O)n2C	-0.0719	-3.54*	-5.3
CCCCc1ccc(-c2ccc(Br)cc2)nc1	-0.535	x	-7.2
CC1CC(C)CN(CCOc2ccc(Cl)cc2Cl)C1 (centres undefined)	-8.26*	x	-3.4
O=c1[nH]c(=O)n(C2CCCO2)cc1F (centres undefined)	-0.522	x	x
C=C(Br)Cn1c(CC)nc2ccccc21	0.421	x	0.5
O=C(Nc1ccccc1)C1=C[C@@H](c2coc3ccccc3c2=O)C[C@@H](OCCCCO)O1	-0.0707	x	x
Cn1c(=O)c2c(nc(SCCN3CCCCC3)n2Cc2ccccc2)n(C)c1=O	1.76	0.198	-9.8
CC(O)CNc1nc2c(c(=O)n(C)c(=O)n2C)n1Cc1cccc(Br)c1 (centres undefined)	0.859	-0.587	-0.6
CC(COc1ccccc1Cc1ccccc1)N1CCCCC1 (centres undefined)	-0.942	x	x
NCCCCc1cn(CC(=O)N2CCNCC2)nn1	-0.178	x	x
Cc1ccccc1OCC1CN(CN2CCOCC2)C(=O)O1 (centres undefined)	-0.0465	-0.267	2.3
Cn1c(C(=O)NCCCN2CCN(c3ccc(F)cc3)CC2)cc2c(=O)n(C)c3ccccc3c21	x	-5.2*	x
CCCn1c(SCC(N)=O)nc2c(c1=O)C1(CCCC1)Cc1ccccc1-2	x	x	4.0
CC(C)(C)c1ccc(C(=O)Nc2cnccn2)cc1	-0.51	-3.39*	-3.1
CC[C@H](C)C(C(=O)N1CCN(C(=O)OC(C)(C)C)CC1)n1cc(C(CC(C)C)NC(=O)OC(C)(C)C)nn1 (some centres undefined)	-0.383	x	x
CCOc1ccc(C2CC(c3cccc(OC)c3OC)n3nnnc3N2)cc1Cl (centres undefined)	-4.25*	x	x
COc1ccc(C2=Nn3c(nnc3-c3ccco3)SC2)cc1	0.908	x	-3.4
O=C(CCNS(=O)(=O)c1cccs1)NCc1ccccc1	-0.796	x	3.2
CCN(CCCNC(=O)CN(C)S(=O)(=O)c1cccc2nsnc12)c1ccccc1	x	1.63	-3.8
O=C(Nc1ccccc1)C1=C[C@@H](C2CCCCC2)C[C@@H](OCCCCO)O1	-0.335	x	x
SMILES	DAT uptake mod	D1 mod	EphB4 antag
CCn1c(N2CCN(CC(=O)c3ccc(OC)cc3)CC2)nc2ccccc21	-7.62*	-0.795	-4.6
O=C(Nc1nc2ccccc2s1)C1CCCO1 (centres undefined)	-0.305	-1.55	-3.0
CCc1nc(N)c(C#N)c(-c2ccc(O)c(OC)c2)c1C	0.025	x	-0.5
CC[C@@H](C)CN1C(=O)N[C@@H](c2ccccc2)C(C(C)=O)=C1C	0.254	x	x
O=S(Cc1ccccc1)CC(O)(c1ccccc1)c1ccccc1 (centres undefined)	-0.498	x	1.2
COc1ccc(C(c2nnnn2C2CCCC2)N2CCC(C)CC2)cc1 (centres undefined)	-2.98*	1.06	8.8
CCOC(=O)c1c(-c2ccccc2)nnn1-c1nc(OCC)nc(N2CCCCC2)n1	1.81*	-0.764	x
O=S(=O)(Cc1ccc(Cl)cc1)c1ccccc1-c1nnc(-c2ccc(Cl)cc2)o1	x	x	1.7
Cc1cc(N2CCN(C)CC2)nc2ccc(NC(=O)c3ccc(Br)o3)cc12	0.845	-4.17*	x
O=S(=O)(c1ccccc1)c1nc(-c2ccco2)oc1N1CCOCC1	-0.295	0.333	4.9
O=c1c([N+](=O)[O-])cc(C(F)(F)F)cn1Cc1c(Cl)cccc1Cl	x	x	5.2
CC(C)N(CCNS(=O)(=O)c1ccc(Cl)cc1)C(C)C	2.95*	x	5.2
CCN(CC)S(=O)(=O)c1ccc(C(=O)OCC(=O)c2ccc3c(c2)NC(=O)CO3)cc1	-0.645	x	8.3
CCCc1ccc(-c2ccc(F)c(N)c2)nc1	0.555	-7.41*	2.2
c1ccc(C2=NC(c3ccccc3)N=C(c3ccccc3)N2)cc1	0.395	x	-5.8
